# The supplement of paper PMC3334620
# Over roughly 33,000 sequences, “E-score (-0.5 to 0.5)” has its median near -0.035; the highest 2% begin near 0.35. The sample as a whole holds a higher share of the highest values than the screen did.
# Target: T1, Pdr3 (UniProt P33200)
# T1 sequence: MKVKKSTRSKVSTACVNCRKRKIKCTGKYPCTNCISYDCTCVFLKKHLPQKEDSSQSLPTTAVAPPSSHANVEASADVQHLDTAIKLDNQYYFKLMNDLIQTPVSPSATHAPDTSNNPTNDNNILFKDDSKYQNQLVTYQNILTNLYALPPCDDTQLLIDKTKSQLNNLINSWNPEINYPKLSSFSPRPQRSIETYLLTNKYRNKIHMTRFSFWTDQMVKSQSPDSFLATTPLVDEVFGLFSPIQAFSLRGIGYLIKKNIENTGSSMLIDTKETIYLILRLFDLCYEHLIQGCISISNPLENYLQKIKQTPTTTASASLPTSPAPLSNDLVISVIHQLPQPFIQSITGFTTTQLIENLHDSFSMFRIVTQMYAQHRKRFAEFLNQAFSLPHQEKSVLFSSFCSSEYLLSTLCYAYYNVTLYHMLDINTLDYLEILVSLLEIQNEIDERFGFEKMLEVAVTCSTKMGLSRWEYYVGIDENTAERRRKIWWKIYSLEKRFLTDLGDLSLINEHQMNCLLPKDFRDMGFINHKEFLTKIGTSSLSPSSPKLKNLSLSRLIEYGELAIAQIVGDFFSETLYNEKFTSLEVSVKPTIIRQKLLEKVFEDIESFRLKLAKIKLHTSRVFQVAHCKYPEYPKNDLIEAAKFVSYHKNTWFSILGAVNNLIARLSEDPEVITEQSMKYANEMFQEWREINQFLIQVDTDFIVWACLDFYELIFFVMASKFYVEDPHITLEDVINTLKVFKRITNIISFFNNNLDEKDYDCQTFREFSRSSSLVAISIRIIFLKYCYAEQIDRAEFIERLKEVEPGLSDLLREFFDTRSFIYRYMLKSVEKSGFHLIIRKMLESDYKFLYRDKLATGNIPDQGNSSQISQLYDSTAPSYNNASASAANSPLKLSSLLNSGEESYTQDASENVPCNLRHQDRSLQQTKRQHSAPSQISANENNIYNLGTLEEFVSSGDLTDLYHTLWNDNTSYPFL
# Experiment: PBM E-score (8-mer binding enrichment) (E-score (-0.5 to 0.5)); higher = stronger / more preferred TF binding
# Conditions: protein concentration: 200 nM; construct: GST-full length
# Protocol: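 Universal 'all 10-mer' protein binding microarrays (Agilent AMADID 015681) probed with GST-tagged S. cerevisiae TFs (full-length or DBD) made by in vitro transcription/translation (PURExpress), about 100-200 nM. Bound TF was detected with fluorescent anti-GST. Each ungapped 8-mer (which stands for itself and its reverse complement) is scored by the PBM enrichment score (E-score), a modified Wilcoxon-Mann-Whitney statistic from -0.5 to +0.5, computed with the Universal PBM Analysis Suite. Scale: above 0.35 generally sequence-specific binding.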
row,Sequence,PBM E-score
1,CGCGGAAG,0.454
2,GGGGCGGA,0.359
3,TCCTCGCA,-0.0258
4,ACCCGCCC,0.348
5,GTGGATAA,0.0146
6,ATATCCCC,0.0317
7,GGTCCGAA,0.319
8,ACTGGAAC,0.0779
9,CCTAGAAG,-0.146
10,AAAACGGA,0.314
11,TATTCCGA,0.407
12,ACCTCGGC,0.307
13,CGTTAAGA,-0.136
14,GCGTTGCC,0.126
15,CCGAAGAG,0.129
16,ACGGAGAA,0.265
17,ATAGCCCG,0.0917
18,ATCATTCC,0.281
19,GTGCTTCA,-0.0273
20,ACCAGAAA,-0.105
21,AGAGAGTC,-0.249
22,GTTCCGCA,0.462
23,ACTTCCGC,0.385

row,Sequence,PBM E-score
1,AACAGGGT,-0.0562
2,ACCGGAAA,0.405
3,GTTCCTCA,0.0277
4,ACGCCGGA,0.289
5,CGCATGAG,-0.164
6,ACCCCGGG,0.376
7,CCAATAGG,-0.154
8,CCGGGTCG,0.378
9,CTGGAATC,0.02
10,CCCACGGC,0.0935
11,ATTCGGAG,0.2
12,ATTATCCC,0.185
13,ATGGTTCC,0.371
14,TAACGGTA,0.0452
15,AGCGGGAC,0.185
16,ATGGAACG,0.0401
17,TGAGTCCA,-0.18
18,AAAAGATC,-0.0361
19,CCACCGGA,0.428
20,AGTGCAAC,-0.107
21,CCTTGACA,-0.209
22,ACCAGGCG,-0.0145
23,AAGAGTTC,-0.178

row,Sequence,PBM E-score
1,ATTCCGGA,0.481
2,GTCTAGGA,-0.256
3,AGGAATAC,-0.2
4,AAACCCGG,0.401
5,AGCTGCTG,-0.0512
6,CAGGAACA,-0.0115
7,CTATTGAC,-0.153
8,TATCGGGA,0.228
9,ATCGTTAA,0.00324
10,GGCGGTAA,0.326
11,ATGCCCTC,-0.0557
12,ATGCAGCA,0.00559
13,CAGGCGTA,-0.145
14,CCGGACAC,0.366
15,AAACGGAC,0.189
16,AGGATCCA,-0.0311
17,AGCGGGAA,0.232
18,TCGGGAAA,0.309
19,GAACCCTA,-0.0298
20,CGAATCCA,0.0811
21,AAACATGT,0.00604
22,GAAACTCC,0.0961
23,CCGATTCG,0.25

row,Sequence,PBM E-score
1,ATGCTATA,-0.21
2,CCGGGAAG,0.359
3,CGTCCGAA,0.208
4,TCCGGCAA,0.356
5,CCCCCGAA,-0.0602
6,AAGCCCGC,0.213
7,CCCGACCA,0.155
8,GGCCGGCA,0.367
9,AGTAAAAT,-0.11
10,ATCAGGAT,0.113
11,AGGAATGA,-0.0139
12,AGCCGGTC,-0.0317
13,CGGGGGAA,0.276
14,CGGGATTA,0.404
15,CCAGACCG,0.0829
16,AAACGTCA,-0.149
17,ACTCGGAA,0.427
18,CATTCCTA,-0.14
19,AGACTCGG,-0.099
20,GAAAACTA,0.0457
21,ATCCCGAA,0.308
22,ACCGCCCC,0.148
23,CGCGGAAA,0.476

row,Sequence,PBM E-score
1,CAGCTTAC,-0.193
2,ATACTCCC,0.127
3,AAGGAATA,-0.0227
4,ACCGGAAT,0.411
5,AACAGATC,-0.0307
6,AGGCTACT,-0.167
7,CGCCGAGA,0.228
8,AAATCTAT,-0.00749
9,GGCCGGAA,0.431
10,ATCGCGGA,0.282
11,CGCCGGCG,0.452
12,ATGATGGC,0.0224
13,GAATAGGA,0.0694
14,GCCTCTTA,-0.109
15,AGCGGATA,0.3
16,CCGGACCG,0.378
17,ACTCCCGA,0.0347
18,CACCAAAA,-0.054
19,AACCGGCA,0.158
